# According to PubChem BioAssay (NCI):
# The panel holds about 83,000 compounds, 20% with a hit somewhere; the sample as a whole holds those more often.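 Single-dose data. Exposure time 48 hours. Values below 10 considered active.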 Unmarked numbers belong to inactive results. Calls of active or inactive are those of the source.
# Key:
# Experiment in all cases: NCI-60 one-dose screen, 48 h (100 = growth as untreated, 0 = no growth, -100 = all killed)
# Details in all cases: 10 µM unless noted
# NCI-H23 lung = test system: NCI-H23 lung
# NCI-H226 lung = test system: NCI-H226 lung
# NCI-H322M lung = test system: NCI-H322M lung
# HOP-62 NSCLC = test system: HOP-62 NSCLC
# NCI-H460 lung = test system: NCI-H460 lung
# NCI-H522 lung = test system: NCI-H522 lung
# A549/ATCC NSCLC = test system: A549/ATCC NSCLC
# 786-0 renal = test system: 786-0 renal
# COLO 205 colon = test system: COLO 205 colon
# DU-145 prostate = test system: DU-145 prostate
# K-562 leukemia = test system: K-562 leukemia
# MALME-3M melanoma = test system: MALME-3M melanoma
# MDA-MB-231 breast = test system: MDA-MB-231 breast
# RXF 393 renal = test system: RXF 393 renal
# SF-268 CNS = test system: SF-268 CNS
# SF-295 CNS = test system: SF-295 CNS
# SF-539 CNS = test system: SF-539 CNS
# UACC-257 melanoma = test system: UACC-257 melanoma
# M14 melanoma = test system: M14 melanoma
# HCT-15 colon = test system: HCT-15 colon
SMILES,growth (NCI-H23 lung),growth (NCI-H226 lung) [%],growth (NCI-H322M lung) [%],growth (HOP-62 NSCLC),growth (NCI-H460 lung),growth (NCI-H522 lung),growth (A549/ATCC NSCLC),growth (786-0 renal),growth (COLO 205 colon),growth (DU-145 prostate),growth (K-562 leukemia),growth (MALME-3M melanoma),growth (MDA-MB-231 breast),growth (RXF 393 renal),growth (SF-268 CNS),growth (SF-295 CNS),growth (SF-539 CNS),growth (UACC-257 melanoma),growth (M14 melanoma),growth (HCT-15 colon)
C=C(C)[C@@H]1C[C@H](O)Cc2cc(Cl)cc(Cl)c2N1,103%,100,100,96.6%,110%,92.8%,94.2%,100%,107%,108%,103%,108%,93.6%,101%,102%,104%,94.5%,104%,110%,–
C=C1CC[C@@H]2[C@](C)(COC(C)=O)[C@H](OC(C)=O)CC[C@@]2(C)[C@@H]1CC(Nc1ccc(S(=O)(=O)Nc2cc(C)on2)cc1)C1=CCOC1=O (some centres undefined),71%,79.5,80.4,60.2%,79.5%,-20.2% (active),72.2%,89.8%,29%,71.1%,9.67% (active),56.6%,61.1%,29.8%,67.3%,100%,6.3% (active),68.9%,29.9%,0.176% (active)
CCCCCCCCCCCCCCCCCC1=NC(C)(C)CN1CCO,38.9%,17.6,59.8,-74.9% (active),-51.7% (active),-58.2% (active),-28.9% (active),-53.6% (active),-59.9% (active),2.01% (active),-49.5% (active),11.8%,-61.7% (active),-47.3% (active),-67.1% (active),-2.44% (active),-80.6% (active),-10.6% (active),-74.7% (active),–
CC(=O)c1nc2ccccc2n1CCn1cc(CC(N)C(=O)O)c2ccccc21 (centres undefined),90.3%,102,93.6,97.7%,115%,96.9%,103%,115%,103%,104%,92.5%,100%,77.3%,120%,110%,110%,101%,110%,–,–
O=C(CN1CCCCC1)Sc1nnc2sc3ccccc3n12,93.1%,84.9,111,89.9%,103%,99.5%,109%,106%,121%,112%,99.6%,97.5%,97.4%,108%,102%,110%,101%,102%,98%,112%
Cc1ccc2c(c1)C(=O)/C(=C/c1ncc([N+](=O)[O-])n1C)O2,-2.65% (active),65.7,75.6,61.2%,-38% (active),-64.1% (active),6.86% (active),2.46% (active),-74.8% (active),-25.9% (active),0.705% (active),-46.7% (active),-40.1% (active),-57.7% (active),-31.9% (active),18%,39.1%,-34.6% (active),-55.8% (active),–
O=C1/C(=C/c2ccc3cccc(Cl)c3n2)SC(=S)N1CCc1ccc(O)cc1,94.1%,86.1,91.6,86.7%,99.1%,54.9%,93.6%,94.2%,107%,101%,86.2%,74.7%,79.9%,103%,84.9%,91.9%,86.9%,100%,90.8%,–
COC(=O)CCC1=C(C)/C(=C/c2[nH]c(-c3ccc[nH]3)cc2OC)N=C1C,8.11% (active),23.9,26.6,3.57% (active),6.04% (active),-66.9% (active),13%,13.1%,12.1%,14.2%,-16.4% (active),-38.1% (active),-17% (active),24.1%,21.9%,-30% (active),18.7%,-16.4% (active),4.36% (active),–
CC[C@@H]1OC(=O)[C@H](C)[C@@H](O[C@H]2C[C@@](C)(OC)[C@@H](O)[C@H](C)O2)[C@H](C)[C@@H](O[C@@H]2O[C@H](C)C[C@H](N(C)C)[C@H]2O)[C@](C)(O)C[C@@H](C)[C@@H]2N[C@@H](COCCOC)O[C@H]([C@H]2C)[C@]1(C)O,94%,110,96,107%,117%,98.6%,100%,95.8%,98.7%,100%,103%,99.5%,94.6%,116%,112%,110%,106%,106%,99.7%,–
O=C1Nc2ccccc2C12Nc1cc(Cl)ccc1S2 (centres undefined),78.4%,90.8,87.1,98.4%,87.5%,82.6%,98.7%,98.4%,98.3%,85.9%,39.7%,81.8%,85.4%,121%,87.8%,78.8%,86.5%,138%,91.6%,–
CN(C)c1cccc2c(S(=O)(=O)N[C@H]3CC[C@H]4[C@@H]5CCc6cc(O)ccc6[C@H]5CC[C@]34C)cccc12,40.8%,51,57.3,66.8%,7.05% (active),-10.5% (active),18.5%,34.9%,8.09% (active),24%,2.22% (active),29.6%,35%,11.2%,40.6%,44.9%,44.7%,52.8%,31.3%,18%
Clc1ccc([C@@H]2C[C@@H]3Cc4cc(Br)c5ccccc5c4N2O3)c(Cl)c1,78.6%,95.7,90.7,87.2%,93.3%,43.8%,70.8%,95%,98.4%,93.3%,23.8%,61.7%,89.1%,88.9%,85.8%,65.5%,91.4%,66.1%,75.6%,–
COc1ccc(-c2nn(-c3ccccc3)cc2/C=C2\SC(=S)N(CCc3ccc(O)cc3)C2=O)cc1,89.2%,86.7,88.6,97.1%,81.7%,64.7%,81.2%,93.7%,108%,93.3%,66%,85.1%,75.4%,92.5%,81.4%,80.2%,87.2%,93.7%,91.3%,77.7%
Nc1c2ccccc2nc2ccccc12 (tested in a mixture with another compound),19.2%,11,29.8,25.8%,4.41% (active),-22.3% (active),4.37% (active),32.5%,2.36% (active),19.4%,15.3%,27%,15.9%,-2.81% (active),19.2%,24.4%,27.5%,-11.3% (active),17.1%,14.7%
COc1ccc(C2CC(c3ccc(OC)c(OC)c3)=NN2C(=O)c2cc(OC)c(OC)c(OC)c2)c(OC)c1 (centres undefined),92.6%,76.4,94.8,76.1%,78.5%,33.9%,82.8%,66.8%,63.9%,101%,51.3%,86.7%,90.3%,48.6%,82%,31%,64.4%,61.7%,63.9%,–
Cc1ccc(C(C)C)cc1NC(=O)Nc1ccc([N+](=O)[O-])cc1,-32.8% (active),27.3,43.2,-0.0828% (active),-1.38% (active),-19.8% (active),9.96% (active),8.79% (active),-35.4% (active),12.2%,18.2%,6.64% (active),35.6%,90.8%,29.9%,4.2% (active),29%,-5.55% (active),22.3%,10.7%
